Source: PubChem BioAssay (NCI)
This is part of a sample that, as a whole, favours compounds with a hit. Of some 83,000 tested, about 20% had one in any assay.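 In brief: 96-well plates, 48 h treatment, single concentration, percent growth endpoint.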 Active and inactive are the calls of the source. Rule for the calls: active = growth percent below 10; inactive = the rest.

Legend:
Test in all cases: NCI-60 one-dose screen, 48 h (100 = growth as untreated, 0 = no growth, -100 = all killed)
Conditions in all cases: 10 µM unless noted
HCT-15 colon = test system: HCT-15 colon
HT29 colon = test system: HT29 colon
SNB-75 CNS = test system: SNB-75 CNS
SNB-19 CNS = test system: SNB-19 CNS
PC-3 prostate = test system: PC-3 prostate
LOX IMVI melanoma = test system: LOX IMVI melanoma
UACC-62 melanoma = test system: UACC-62 melanoma
SK-MEL-28 melanoma = test system: SK-MEL-28 melanoma
SK-MEL-5 melanoma = test system: SK-MEL-5 melanoma
U251 CNS = test system: U251 CNS

Measured: growth

CC/C=C\C/C=C\C[C@H]1C/C=C2/C(=O)C=C[C@@H]2C/C=C\CCC(=O)O1
active: HCT-15 colon 0.621% | HT29 colon -40.5% | PC-3 prostate 2.76% | LOX IMVI melanoma -59.7%
inactive: SNB-75 CNS 64% | SNB-19 CNS 28%

COc1cc(/C=C/C(=O)c2ccc(O)c(CN3CCN(c4cc5c(cc4F)c(=O)c(C(=O)O)cn5C4CC4)CC3)c2)cc(OC)c1OC
inactive: HCT-15 colon 19.3% | HT29 colon 10.3% | SNB-75 CNS 57.7% | SNB-19 CNS 75.7% | PC-3 prostate 47.1% | UACC-62 melanoma 59.9% | LOX IMVI melanoma 20.7% | SK-MEL-28 melanoma 59.3%

COc1cccc(/C=N/NC(=O)c2ccccc2Nc2ccnc(C(F)(F)F)c2)c1O
inactive: HCT-15 colon 28.4% | HT29 colon 51.3% | SNB-75 CNS 19.6% | SNB-19 CNS 21.1% | SK-MEL-28 melanoma 23%
active: SK-MEL-5 melanoma -33.1% | UACC-62 melanoma -24.2% | LOX IMVI melanoma 4.88%

COc1cc(Nc2cc(C)nc(N3CCN(c4ccnc5cc(Cl)ccc45)CC3)n2)cc(OC)c1
inactive: SNB-19 CNS 27.5% | PC-3 prostate 22.8% | SK-MEL-28 melanoma 44.5%
active: HCT-15 colon 5.63% | HT29 colon 3.4% | SNB-75 CNS 8.38% | UACC-62 melanoma -2.21%

Cc1nc(/N=C(\N)NC(=O)Nc2cccc([N+](=O)[O-])c2)sc1C
inactive: HCT-15 colon 30.1% | HT29 colon 42.8% | SNB-75 CNS 58.3% | SNB-19 CNS 90.1% | PC-3 prostate 77.1% | UACC-62 melanoma 63.1% | LOX IMVI melanoma 71.7% | SK-MEL-28 melanoma 80.5%

Brc1ccc(-c2csc(Nc3ccccn3)n2)cc1
inactive: HCT-15 colon 138% | HT29 colon 97.8% | SNB-75 CNS 93.4% | SNB-19 CNS 99.4% | SK-MEL-5 melanoma 75.5% | UACC-62 melanoma 75.5% | LOX IMVI melanoma 214% | SK-MEL-28 melanoma 149%

NC(=NCCCOc1ccc(Cl)cc1)Nc1ccc(C(F)(F)F)cc1
active: HT29 colon 3.11% | LOX IMVI melanoma 9.81%
inactive: HCT-15 colon 54% | SNB-75 CNS 35.4% | SNB-19 CNS 26.4% | PC-3 prostate 26.9%

CC(C)n1c(/C=C/[C@@H](O)C[C@@H](O)CC(=O)O)c(-c2ccc(F)cc2)c2ccccc21
inactive: HCT-15 colon 50.6% | HT29 colon 75.9% | SNB-75 CNS 29.9% | SNB-19 CNS 55.7% | PC-3 prostate 26.5% | UACC-62 melanoma 16.3% | SK-MEL-28 melanoma 72.9%
active: LOX IMVI melanoma 5.69%

COc1cccc(-c2nc3sccn3c2-c2ccnc(NCCNS(=O)(=O)c3ccc(F)cc3)c2)c1
active: UACC-62 melanoma -9.01%
inactive: HCT-15 colon 17.2% | HT29 colon 24% | SNB-75 CNS 22.9% | SNB-19 CNS 50.5% | PC-3 prostate 16.3% | LOX IMVI melanoma 25.1% | SK-MEL-28 melanoma 45.2%

CC(C)(C)c1cc(C(C)(C)C)cc(S(=O)(=O)Nc2cc3ccccc3cc2C(=O)NCCN)c1
active: HT29 colon -43.7% | LOX IMVI melanoma -77.8% | SK-MEL-28 melanoma -44.9%
inactive: HCT-15 colon 38.8% | SNB-75 CNS 63.4% | SNB-19 CNS 68.9% | SK-MEL-5 melanoma 81.1% | UACC-62 melanoma 55%

COc1cc(-c2nc3cc(Cl)c(Cl)cc3[nH]2)ccc1OCC(=O)N=Nc1c(O)[nH]c2ccccc12
active: HT29 colon -23.1% | SNB-75 CNS -90% | SNB-19 CNS 0.731% | PC-3 prostate -59.3% | UACC-62 melanoma -93.9% | LOX IMVI melanoma -100% | SK-MEL-28 melanoma -93.4%
inactive: HCT-15 colon 64.4%

OCCN1CCN(c2nc(Nc3ccc(-c4nc5ccccc5[nH]4)cc3)c3cn[nH]c3n2)CC1
active: HCT-15 colon -78.9% | HT29 colon -91.4% | SNB-75 CNS -96.6% | SNB-19 CNS -76.7% | PC-3 prostate -76.1% | LOX IMVI melanoma -89.2%

CC[C@@H](C(=O)[C@@H](C)[C@@H](O)[C@H](C)[C@@H]1O[C@@H]([C@@H](CC)C(=O)O)CC[C@@H]1C)[C@H]1OC2(C=C[C@@H](O)[C@]3(CC[C@@](C)([C@H]4CC[C@](O)(CC)[C@H](C)O4)O3)O2)[C@H](C)C[C@@H]1C (stereo partly drawn)
active: SNB-75 CNS -28.8% | SNB-19 CNS -33.7% | UACC-62 melanoma -96.2% | LOX IMVI melanoma 8.3% | SK-MEL-28 melanoma -89.8%
inactive: HCT-15 colon 19.8% | HT29 colon 13.5% | PC-3 prostate 31.2%

CC(=O)c1cc2c(N)c(C(=O)Nc3ccccc3)sc2nc1C
inactive: HCT-15 colon 60.3% | HT29 colon 67.3% | SNB-75 CNS 66.8% | U251 CNS 73.5% | PC-3 prostate 81% | UACC-62 melanoma 31.5% | LOX IMVI melanoma 85.4% | SK-MEL-28 melanoma 78.4%

COc1cc(/C=C/c2cc(/C=C/c3ccc(O)c(OC)c3)n(-c3c(Cl)cccc3Cl)c(=O)n2)ccc1O
active: HT29 colon -30.4% | U251 CNS 8.54% | LOX IMVI melanoma 2.83%
inactive: HCT-15 colon 10.3% | SNB-75 CNS 49.4% | PC-3 prostate 34.9% | UACC-62 melanoma 38.2% | SK-MEL-28 melanoma 17.6%

CCN1CCC2(CC1)NC(=O)c1c(c3ccc(Cl)c(Cl)c3n1C)C2C#N (stereo not drawn)
inactive: HCT-15 colon 14.3% | SNB-19 CNS 84.9% | U251 CNS 57% | PC-3 prostate 47.1% | LOX IMVI melanoma 30.6%
active: HT29 colon 7.28% | UACC-62 melanoma -83.2% | SK-MEL-28 melanoma -100%

O=C1NC(=Nc2ccc(O)cc2)S/C1=C\c1cccc(Cl)c1
inactive: HCT-15 colon 30.1% | HT29 colon 109% | SNB-75 CNS 70.9% | U251 CNS 59.3% | SK-MEL-5 melanoma 70.6% | UACC-62 melanoma 80.9% | LOX IMVI melanoma 53.4% | SK-MEL-28 melanoma 94.7%

COc1ccc(Nc2c3c4c(cccc4[nH]c2=O)C(=O)c2ccccc2-3)cc1
active: HCT-15 colon -4.37% | HT29 colon -32.1% | SNB-75 CNS 0.39% | U251 CNS 3.3% | SK-MEL-5 melanoma -42.3%
inactive: UACC-62 melanoma 38.3% | LOX IMVI melanoma 23.9% | SK-MEL-28 melanoma 71.1%

CCn1c(O)c(/C=N/NC(=O)C(C)c2ccc(CC(C)C)cc2)sc1=S (stereo not drawn)
inactive: HCT-15 colon 17.6% | HT29 colon 10.1% | U251 CNS 15.6% | SK-MEL-5 melanoma 17% | UACC-62 melanoma 46% | LOX IMVI melanoma 27.1% | SK-MEL-28 melanoma 69.6%
active: SNB-75 CNS -2%

COc1ccc(/C=N/C2=C(C#N)C(c3ccc(N(C)C)cc3)c3ccc4ccccc4c3O2)cc1 (stereo not drawn)
inactive: HCT-15 colon 38.7% | HT29 colon 48.4% | SNB-19 CNS 68% | U251 CNS 71.1% | PC-3 prostate 52.5% | UACC-62 melanoma 48.3% | LOX IMVI melanoma 37.3% | SK-MEL-28 melanoma 74.4%

COc1cccc(C2=NN3C(C2)c2cc(Br)cc(OC)c2OC32CCN(Cc3ccccc3)CC2)c1 (stereo not drawn)
inactive: HCT-15 colon 101% | HT29 colon 108% | SNB-75 CNS 89.5% | U251 CNS 98.8% | SK-MEL-5 melanoma 99.5% | LOX IMVI melanoma 94.2% | SK-MEL-28 melanoma 107%

COc1cc2nc(N3CCCC3)nc(NCC3CCCCC3)c2cc1OC
active: HCT-15 colon -70.9% | HT29 colon -24.8% | SK-MEL-5 melanoma -97.7% | LOX IMVI melanoma -92.8% | SK-MEL-28 melanoma -86.4%
inactive: SNB-75 CNS 93.4% | PC-3 prostate 25.1% | UACC-62 melanoma 87%

COc1cccc(/C=C2\SC(=Nc3ccc(NC(C)=O)cc3)NC2=O)c1OC
inactive: HCT-15 colon 96.5% | HT29 colon 116% | SNB-75 CNS 67.5% | U251 CNS 93.1% | SK-MEL-5 melanoma 96.2% | UACC-62 melanoma 98% | LOX IMVI melanoma 95.7% | SK-MEL-28 melanoma 101%

COc1cccc2c1C(=O)c1c(O)c3c(c(O)c1C2=O)C[C@](O)(C(=O)CO)C[C@H]3O[C@@H]1C[C@@H](NC(=O)CCCN(C)C2(c3ccc(F)cc3)CC3CCC2C3)[C@H](O)[C@@H](C)O1 (stereo partly drawn)
active: HCT-15 colon 3.39% | HT29 colon -61.2% | U251 CNS -98% | PC-3 prostate -76.7% | LOX IMVI melanoma -94.4%
inactive: SNB-75 CNS 30%

CSc1nc(NCc2ccccc2)c(C#N)c(-c2cccc([N+](=O)[O-])c2)n1
inactive: HCT-15 colon 95.9% | HT29 colon 103% | SNB-75 CNS 68.2% | PC-3 prostate 94.5% | SK-MEL-5 melanoma 100% | UACC-62 melanoma 79% | LOX IMVI melanoma 92.1% | SK-MEL-28 melanoma 102%

O=C(Cn1cccc(Nc2ccccc2)c1=O)Nc1ccccc1
inactive: HCT-15 colon 101% | HT29 colon 106% | SNB-75 CNS 84.9% | U251 CNS 97.8% | PC-3 prostate 97.3% | UACC-62 melanoma 93.6% | SK-MEL-28 melanoma 104%

COc1cccc(-c2nc3sccn3c2-c2ccnc(NCCCNS(=O)(=O)c3c(Cl)cccc3Cl)c2)c1
inactive: HCT-15 colon 37.7% | HT29 colon 48.4% | SNB-75 CNS 73% | PC-3 prostate 35.1% | SK-MEL-5 melanoma 22.8% | UACC-62 melanoma 25.7% | LOX IMVI melanoma 54.1% | SK-MEL-28 melanoma 90.1%

O=[N+]([O-])c1ccc(Nc2nc(NCCN3CCOCC3)ncc2[N+](=O)[O-])cc1
inactive: HCT-15 colon 84.9% | HT29 colon 91.8% | SNB-75 CNS 76.4% | UACC-62 melanoma 84.2% | LOX IMVI melanoma 96.8% | SK-MEL-28 melanoma 98%

COc1cc(-c2nn(-c3ccc(C(=O)O)cc3)cc2C(=O)O)ccc1O
inactive: HCT-15 colon 48.6% | HT29 colon 110% | SNB-75 CNS 36.6% | U251 CNS 78.5% | PC-3 prostate 66.9% | UACC-62 melanoma 90% | LOX IMVI melanoma 44.4% | SK-MEL-28 melanoma 63.5%

O=C(O)c1ccc(N=CC(=O)c2ccc(-c3ccccc3)cc2)cc1
inactive: HCT-15 colon 113% | HT29 colon 103% | SNB-75 CNS 109% | U251 CNS 98.5% | PC-3 prostate 86.2% | UACC-62 melanoma 93.5% | LOX IMVI melanoma 101% | SK-MEL-28 melanoma 101%

CCN1CCN(c2nc(NCCNc3ccnc4cc(Cl)ccc34)c3ccccc3n2)CC1
active: HCT-15 colon 7.08% | HT29 colon -14.1% | UACC-62 melanoma -87.9% | LOX IMVI melanoma -62.9%
inactive: SNB-75 CNS 44.7% | PC-3 prostate 24.7%
